The nature of assay [1]: U-118MG Cancer Cell Toxicity qHTS against the NCATS CANVASS Library (AID 1347351). Further: potency means the concentration at half of the fitted maximal effect. The method in brief: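 Viability read-out: CellTiter-Glo luminescence after 72 h compound exposure at 37 °C/5% CO2. Cells plated at 1000/well, 4 h pre-incubation; 11-point titration. Bortezomib served as control.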
Assay [2] is described as follows: HPAF-II 24hr Apoptosis Induction qHTS against the NCATS CANVASS Library (AID 1347356). Further: 0% is about no effect. In outline:
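Luminescent caspase-3/7 signal (DEVD substrate, Caspase-Glo) served as read-out, taken 15 min after reagent addition to HPAF-II cells exposed 24 h to compounds.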
A general note: qHTS replaces the single test concentration by a dilution series.

Assay [3] is described as follows: HEK293 18hr Apoptosis Induction qHTS against the NCATS CANVASS Library (AID 1347357). Further: 0% is about no effect. In outline:
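Caspase-3/7 luminescence (DEVD substrate, Caspase-Glo) after 18 h compound exposure of HEK293 cells, 500 cells/well; 11-point series; doxorubicin titration as control.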

Assay [4] in a line: HPAF-II 18hr Apoptosis Induction qHTS against the NCATS CANVASS Library (AID 1347360). Further: potency means the concentration at half of the fitted maximal effect. On caspase activation: 0% is about no effect. In outline: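 Caspase-Glo 3/7 luminescence (DEVD substrate) after 15 min RT; HPAF-II, 500 cells/well, 18 h compound exposure at 37 degrees C, qHTS series; doxorubicin control 0.1nM - 4uM.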
A short description of assay [5]: HEK293 12hr Apoptosis Induction qHTS against the NCATS CANVASS Library (AID 1347361). Further: 0% is about no effect. In outline:
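500 HEK293 cells/well; cpds pin-transferred, 11-pt conc series; 12 h, 37 degrees C/5% CO2; Caspase-Glo 3/7 added, 15 min RT dark; luminescence.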

Assay [6] has as its system NAD(P)H diaphorase (Clostridium kluyveri). Description: Diaphorse counterscreen qHTS: Assay Interference Panel against the NCATS CANVASS Library (AID 1347362). Further: 0% is about no effect. In outline:
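Clostridium kluyveri diaphorase in PBS with 0.01% Tween-20 was preincubated 15 min at room temperature in the dark with compounds (11-point series). Resorufin fluorescence (ex 525/20, em 598/25) was read 5 min after adding resazurin/NADH.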
Background: Counterscreens check selectivity or assay interference.

The nature of assay [7]: KB-3-1 Cancer Cell Toxicity qHTS against the NCATS CANVASS Library (AID 1347366). Further: nearly all actives have a fitted effect of over 75% in size. Further: potency means the concentration at half of the fitted maximal effect. On activity change, negative = cytotoxicity: series mostly up to about 46 µM; on the % scale 0 is the no-effect control and ±100 the full control effect. The method in brief:
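500 KB-3-1 cells/well; compounds pin-transferred, 11-pnt series; 72 hr, 37C/5% CO2; CellTiter-Glo, 10 min RT; luminescence read-out.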

Assay [8] in a line: MCF7 Cancer Cell Toxicity qHTS against the NCATS CANVASS Library (AID 1347369). On activity change, negative = cytotoxicity: series mostly up to about 46 µM; on the % scale 0 is the no-effect control and ±100 the full control effect. In outline:
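Luminescent ATP signal (CellTiterGlo) served as the cytotoxicity read-out after MCF7 breast cancer cells had been incubated 72 hr at 37C with natural products in an 11-point titration.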

Assay [9] can be described thus: qHTS for ATAD5 Antagonist screened against the NCATS CANVASS Library (AID 1347370). Further: nearly all actives have a fitted effect of over 65% in size. Further: potency means the concentration at half of the fitted maximal effect.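 On activity change, negative = inhibition: HEK293T cells carrying an ATAD5 luciferase reporter co-treated with 10 µM 5-fluorouridine; series mostly up to about 46 µM; on the % scale 0 is the no-effect control and ±100 the full control effect.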 The method in brief: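 HEK293T cells with stably integrated ATAD5-luciferase reporter, 2000/well, 5 h attachment; compounds plus 10 µM 5-fluorouridine, 16 h at 37 °C. Luciferase luminescence read, with CellTiter-Fluor viability read first.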
The nature of assay [10]: J3T Cancer Cell Toxicity qHTS against the NCATS CANVASS Library (AID 1347371). In outline: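 Cells plated at 500 per well, compounds pin-transferred, plates incubated 72 hr at 37C, then CellTiterGlo added and luminescence read to measure ATP content.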
The target of assay [11] is Nuclear receptor subfamily 1 group I member 3 (Homo sapiens) (UniProt Q14994). Description: qHTS for Constitutive Androstane Receptor (CAR) Antagonist screened against the NCATS CANVASS Library (AID 1347372).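 Further: cells stimulated with 50 nM CITCO agonist so inhibition reflects antagonism; series mostly up to about 46 µM; on the % scale 0 is the no-effect control and ±100 the full control effect.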 In outline:
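HepG2 cells stably carrying hCAR and a CYP2B6-2.2kb luciferase reporter were exposed to compounds plus 50 nM CITCO for 24hr at 37C. CAR activity was read by ONE-Glo luminescence, with viability measured first by CellTiter-Fluor.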

For assay [12] the target is unchanged. Description: qHTS for Constitutive Androstane Receptor (CAR) Agonist screened against the NCATS CANVASS Library (AID 1347373).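 Further: every well also contained 1.5 µM PK11195 alongside the test compound.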 Further: potency means the concentration at half of the fitted maximal effect. On activation: 0% is about no effect. In outline:
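HepG2-hCAR-CYP2B6 cells, 2500/well, attached 4hr; cpd + PK11195 1.5uM final; 24hr 37C 5% CO2. CellTiter-Fluor viability read, then ONE-Glo luminescence for CAR activation.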

Assay [13] in a line: 10-beta competent E. coli microbial cell viability qHTS against the NCATS CANVASS Library (AID 1347376). Further: series mostly up to about 46 µM; 0% is about no effect. The method in brief:
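E. coli 10-beta, 0.2 OD; cpds 11-pt; o/n 37C, 5% CO2; BacTiter-Glo 20 min RT; luminescence (ATP) = viable cells. Daunomycin ctrl.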

Assay [14] is described as follows: qHTS for H2AX Agonists against the NCATS CANVASS Library (AID 1347378). Further: potency means the concentration at half of the fitted maximal effect. On activation: 0% is about no effect. The method in brief:
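TR-FRET readout (ex 320 nm, em 665/620 nm ratio) of phospho-H2AX (S139) in CHO-K1 lysates. Cells treated 3 hr at 37C with compound titration, 0.76% DMSO; lysis 30 min, antibody detection 24 hr at RT.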

Assay [15] can be described thus: qHTS for Inflammasome Signaling Inhibitors: IL-1-beta AlphaLISA screen against the NCATS CANVASS Library (AID 1347379).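 Further: human THP-1 cells primed with LPS then triggered with ATP.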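 On activity change, negative = inhibition: secreted IL-1B measured as AlphaLISA emission at 615 nm; on the % scale 0 is the no-effect control and ±100 the full control effect; lower signal means less IL-1B release which is the wanted effect.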 In outline: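 THP-1 cells pretreated 1 hr with compound (up to 57.5 uM final), then stimulated with LPS (250 ng/mL final) and ATP (1.25 mM final). Secreted IL-1B measured by AlphaLISA after 16 hr; glyburide as positive control.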
Assay [16] is described as follows: Cytotoxicity qHTS for assessment of Hepg2 cells membrane integrity screened against the NCATS CANVASS Library (AID 1347387). In outline:
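qHTS, 11-pt conc. series, 0.59 nM - 46 uM final; HepG2 2000 cells/well, overnight attachment; 5 hr compound exposure 37C/5% CO2; CytoTox-ONE, 10 min RT; fluorescence ex560/em590 = LDH from damaged membranes.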

A short description of assay [17]: Secretion counterscreen for inhibitors of the SERCaMP assay screened against the NCATS CANVASS Library (AID 1347390).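 Further: light from luciferase secreted into medium read as a measure of general secretion.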 Further: potency means the concentration at half of the fitted maximal effect. In outline: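 Luminescence from constitutively secreted GLuc in SH-SY5Y-GLuc STOP cells, read after coelenterazine addition, served as read-out. Compounds tested 0.001 - 77 uM for 20 h at 37C; Brefeldin A as positive control.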
The nature of assay [18]: Vero-766 cells viability qHTS against the NCATS CANVASS Library: Counterscreen for Zika virus inhibition assay (AID 1347394). Further: nearly all actives have a fitted effect of over 60% in size. Further: potency means the concentration at half of the fitted maximal effect. The method in brief: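 CellTiter-Glo luminescence, lower signal indicating cytotoxicity. Vero 766 cells without Zika virus, 1000 cells/well, plated overnight, then treated 72 h at 37C across an 11-point series.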
Assay [19] can be described thus: Viability qHTS for inhibitors of the SERCaMP assay screened against the NCATS CANVASS Library (AID 1347400). Further: nearly all actives have a fitted effect of over 70% in size. Further: potency means the concentration at half of the fitted maximal effect. The method in brief:
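SH-SY5Y SERCaMP MJH297 cells, 1000/well; 4 h settle, 37C/5% CO2; pin-transferred cpds; 48 h; CellTiter-Glo lum. Pos ctrl bortezomib 0.0001 - 4.6 uM.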

The nature of assay [20]: Redox Reaction Profiling qHTS: Assay Interference Panel against the NCATS CANVASS Library (AID 1347401).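 Further: 100% = activation by 2 µM chloranil control.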 The method in brief:
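Resazurin (5 uM) conversion to resorufin measured with 200 uM DTT in 50 mM HEPES pH 7.3, 50 mM NaCl. Compounds tested in 11-point qHTS series. Fluorescence (ex 525/em 598 nm) read before and after 15 min dark incubation.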

SMILES strings stand for the structures. Inconclusive results are not listed. Values without a mark were called inactive. Active and inactive are the calls of the source. The call rests on the fitted dose curve; in most records, active means well fitted curve in the direction sought with a large enough effect; inconclusive means small, poorly fitted or top-dose-only effect, or another doubt; inactive means no such curve, though single readings can be large; an effect the other way counts as inactive or inconclusive.

Nuclear receptor subfamily 1 group I member 3 (Homo sapiens), sequence (Q14994 whole entry, looked up): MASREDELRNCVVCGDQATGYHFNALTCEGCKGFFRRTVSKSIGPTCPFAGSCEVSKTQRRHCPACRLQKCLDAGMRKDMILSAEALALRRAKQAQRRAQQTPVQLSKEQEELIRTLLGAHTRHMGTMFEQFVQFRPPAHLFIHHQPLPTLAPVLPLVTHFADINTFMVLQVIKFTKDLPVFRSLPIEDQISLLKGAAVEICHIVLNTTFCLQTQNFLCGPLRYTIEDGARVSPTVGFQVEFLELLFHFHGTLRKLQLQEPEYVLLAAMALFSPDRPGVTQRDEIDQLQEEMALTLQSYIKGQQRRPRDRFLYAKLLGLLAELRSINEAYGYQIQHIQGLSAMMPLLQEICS

Regarding `COc1ccc([C@@H]2CC(=O)c3c(cc(O)c(C/C=C(\C)CCC=C(C)C)c3O)O2)cc1`, the outcome is “inactive [at 7.64 µM]” in assay [1], “inactive [at 9.19 µM]” in assay [10] and “inactive [at 11.5 µM]” in [15]. Moreover, the caspase activation was 3.45% [at 9.19 µM] in assay [2], 0.682% [at 9.19 µM] in assay [3], -1.9% [at 9.19 µM] in assay [4] and 1.23% [at 9.19 µM] in assay [5]. In addition, the activity change, negative = inhibition was -4.24% [at 11.5 µM] in assay [6], -0.0168% [at 9.19 µM] in assay [9], 30.2% [at 9.19 µM] in assay [11] and 35.7% [at 15.3 µM] in assay [17]. Also, the activity change, negative = cytotoxicity is -3.45% [at 9.19 µM] in assay [7], -4.45% [at 9.17 µM] in [8] and -0.051% [at 18.4 µM] in assay [19]. In assay [12], the Potency was 3.05 µM (active). The results for the activity change, negative = cytotoxic in assay [13] and in [18] were -2.49% [at 9.19 µM] and -18.7% [at 9.19 µM], respectively. In addition, the activation in assay [14] is 3.21% [at 15.3 µM]. Further, the cytotoxicity (LDH release) in assay [16] was -0.251 [at 9.19 µM]. The activation (redox signal) in assay [20] is -16.9% [at 11.4 µM].
With `C[C@@H]1CC[C@]2(C(=O)O)CC[C@]3(C)C(=C2[C@H]1C)CC[C@@H]1[C@@]2(C)CC[C@H](O)C(C)(C)[C@@H]2CC[C@]13C`, the outcome in [2], in [5], in [13] and in [16] was inactive. In addition, the Potency result in assay [3], in assay [4], in [6], in assay [7], in assay [8] and in assay [9] was “inactive” throughout. The Potency entry in [10], in assay [11], in assay [12], in [17] and in assay [20] was “inactive” in each case. Moreover, the values for the Potency in assay [14] and in [18] were 34.4 µM (active) and 18.6 µM (active), respectively.
For the molecule `CCC(C)=C1OC(=O)[C@H](C)[C@H](O)[C@H](Cc2cccnc2)NC(=O)C(NC(=O)c2ncccc2O)C(C)OC1=O` (some centres undefined), the Potency entry in [1], in [3], in [4], in assay [7], in assay [8] and in assay [9] was “inactive” in each case. In addition, the Potency entry in [10], in [11], in assay [12], in assay [14], in assay [15] and in [17] was “inactive” throughout. Also, the Potency entry in assay [19] and in assay [20] was “inactive” in each case. In addition, the result in [2], in assay [5], in assay [13] and in assay [16] was inactive.
Take `CC[C@@H]1C[C@@]2(CC)OC(=O)[C@@]3(CC)[C@H](CC)[C@@H]1[C@@H]23`: the Potency result in assay [1], in [3], in assay [4], in [6], in [7] and in [9] was “inactive” each time. The Potency entry in assay [10], in assay [12], in [14], in assay [15], in assay [18] and in [20] was “inactive” throughout. In addition, the call in [2], in assay [5], in assay [13] and in assay [16] was inactive. The Potency in assay [19] was 6.04 µM (active).
On to `COC(=O)C1=C[C@]23C[C@@H](C)CC[C@@H]2[C@@]2(C)CC[C@@H](C(C)C)[C@@](O)(O3)[C@@H]12`, for which the Potency entry in assay [1], in [4], in assay [6], in assay [7], in assay [8] and in [9] was “inactive” in each case. For the same molecule, the Potency entry in assay [10], in assay [11], in assay [12], in assay [14], in assay [15] and in [17] was “inactive” in each case. The Potency result in assay [18], in [19] and in assay [20] was “inactive” in each case. Besides, the call in assay [2], in assay [13] and in assay [16] was inactive.
As to `COc1cc(/C=C/C(=O)OC[C@@H](Cc2ccc(O)c(OC)c2)[C@@H](COC(=O)/C=C/c2ccc(O)c(OC)c2)Cc2ccc(O)c(OC)c2)ccc1O`, the Potency in assay [1] was 10.6 µM (active); in assay [4], 8.33 µM (active); in [7], 20.9 µM (active); in assay [9], 1.48 µM (active); in [15] it was 15.3 µM (active); in [17], 38.4 µM (active). Moreover, the Potency in assay [18] is 7.41 µM (active). Further, the Potency result in assay [6], in assay [10], in [11], in [12], in assay [14] and in [20] was “inactive” in each case. For the same molecule, the outcome in assay [13] was inactive.

For the origin of these results see PubChem BioAssay (NCATS).
